# In PubChem BioAssay AID1159580 (chemical genetic matrix, 2015):
# The campaign covered roughly 5,500 compounds. About 2,000 (36%) were called active. Roughly 18% stayed inconclusive and do not appear here. The list shows a part of the results. Values without a mark were called inactive. Rule as the data show it: active = normalized growth mostly below about 0.91 (no sharp cut-off); inconclusive = no clear call, values can overlap the other calls; inactive = mostly above about 0.92.
# Assay: chemical genetic growth profiling, strain panel (AID 1159580);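 also: tested at 20 µM; growth read once vehicle control cultures reached saturation at 30 °C; 1 = growth at the plate median or of vehicle wells; lower values mean less growth of the strain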
# Settings: growth OD
structure (smiles),measurement,setting,value
CN(Cc1cnc2nc(N)nc(N)c2n1)c1ccc(C(=O)NC(CCC(=O)O)C(=O)O)cc1 (stereo unspecified),normalized growth,"S. cerevisiae deletion strains, locus YJR066W, strain TOR1, stronger effect = lower value",0.0866 (active)
same,normalized growth,"S. cerevisiae deletion strains, locus YKL009W, strain mrt4, stronger effect = lower value",0.527 (active)
same,normalized growth,"S. cerevisiae deletion strains, locus YKL068W, stronger effect = lower value",0.513 (active)
same,normalized growth,"S. cerevisiae deletion strains, locus YKL085W, strain MDH1 (second series), stronger effect = lower value",0.311 (active)
same,normalized growth,"S. cerevisiae deletion strains, locus YKL085W, strain MDH1, stronger effect = lower value",0.311 (active)
same,normalized growth,"S. cerevisiae deletion strains, locus YKL160W, strain elf1, stronger effect = lower value",0.94
same,normalized growth,"S. cerevisiae deletion strains, locus YKR001C, strain vps1, stronger effect = lower value",0.953
same,normalized growth,"S. cerevisiae deletion strains, locus YKR026C, strain gcn3, stronger effect = lower value",0.934
same,normalized growth,"S. cerevisiae deletion strains, locus YKR091W, strain srl3, stronger effect = lower value",0.94
same,normalized growth,"S. cerevisiae deletion strains, locus YLL001W, strain dnm1, stronger effect = lower value",0.873 (active)
same,normalized growth,"S. cerevisiae deletion strains, locus YLL026W, stronger effect = lower value",0.935
same,normalized growth,"S. cerevisiae deletion strains, locus YLL041C, strain sdh2, stronger effect = lower value",0.955
same,normalized growth,"S. cerevisiae deletion strains, locus YLR027C, strain aat2, stronger effect = lower value",0.94
same,normalized growth,"S. cerevisiae deletion strains, locus YLR039C, strain RIC1, stronger effect = lower value",0.909
same,normalized growth,"S. cerevisiae deletion strains, locus YLR058C, strain SHM2, stronger effect = lower value",0.99
same,normalized growth,"S. cerevisiae deletion strains, locus YLR102C, strain apc9, stronger effect = lower value",0.993
same,normalized growth,"S. cerevisiae deletion strains, locus YLR113W, strain HOG1, stronger effect = lower value",0.247 (active)
same,normalized growth,"S. cerevisiae deletion strains, locus YLR221C, strain rsa3, stronger effect = lower value",0.816 (active)
same,normalized growth,"S. cerevisiae deletion strains, locus YLR258W, strain gsy2, stronger effect = lower value",0.923
same,normalized growth,"S. cerevisiae deletion strains, locus YLR262C, strain YPT6 (second series), stronger effect = lower value",0.952
same,normalized growth,"S. cerevisiae deletion strains, locus YLR262C, strain YPT6, stronger effect = lower value",0.958
same,normalized growth,"S. cerevisiae deletion strains, locus YLR268W, strain sec22, stronger effect = lower value",0.984
same,normalized growth,"S. cerevisiae deletion strains, locus YLR320W, strain mms22, stronger effect = lower value",0.789 (active)
same,normalized growth,"S. cerevisiae deletion strains, locus YLR330W, strain CHS5, stronger effect = lower value",0.973
same,normalized growth,"S. cerevisiae deletion strains, locus YLR342W, strain FKS1 (second series), stronger effect = lower value",1.01
same,normalized growth,"S. cerevisiae deletion strains, locus YLR342W, strain FKS1, stronger effect = lower value",0.928
same,normalized growth,"S. cerevisiae deletion strains, locus YLR357W, strain rsc2, stronger effect = lower value",0.943
same,normalized growth,"S. cerevisiae deletion strains, locus YLR370C, strain arc18, stronger effect = lower value",0.877 (active)
same,normalized growth,"S. cerevisiae deletion strains, locus YLR371W, strain rom2, stronger effect = lower value",1.01
same,normalized growth,"S. cerevisiae deletion strains, locus YLR384C, strain iki3, stronger effect = lower value",0.88 (active)
same,normalized growth,"S. cerevisiae deletion strains, locus YLR418C, strain cdc73, stronger effect = lower value",0.96
same,normalized growth,"S. cerevisiae deletion strains, locus YML016C, strain PPZ1, stronger effect = lower value",1.01
same,normalized growth,"S. cerevisiae deletion strains, locus YML032C, strain rad52, stronger effect = lower value",0.986
same,normalized growth,"S. cerevisiae deletion strains, locus YML120C, strain ndi1, stronger effect = lower value",0.813 (active)
same,normalized growth,"S. cerevisiae deletion strains, locus YML124C, strain tub3, stronger effect = lower value",0.974
same,normalized growth,"S. cerevisiae deletion strains, locus YMR058W, strain fet3, stronger effect = lower value",0.893 (active)
same,normalized growth,"S. cerevisiae deletion strains, locus YMR078C, strain ctf18, stronger effect = lower value",0.986
same,normalized growth,"S. cerevisiae deletion strains, locus YMR125W, strain sto1, stronger effect = lower value",0.95
same,normalized growth,"S. cerevisiae deletion strains, locus YMR129W, stronger effect = lower value",0.948
same,normalized growth,"S. cerevisiae deletion strains, locus YMR205C, strain PFK2, stronger effect = lower value",0.948
same,normalized growth,"S. cerevisiae deletion strains, locus YMR223W, strain ubp8, stronger effect = lower value",0.953
same,normalized growth,"S. cerevisiae deletion strains, locus YMR231W, strain pep5, stronger effect = lower value",0.923 (active)
same,normalized growth,"S. cerevisiae deletion strains, locus YMR263W, strain SAP30, stronger effect = lower value",0.987
same,normalized growth,"S. cerevisiae deletion strains, locus YMR307W, strain GAS1, stronger effect = lower value",1.02
same,normalized growth,"S. cerevisiae deletion strains, locus YNL067W, strain RPL9B, stronger effect = lower value",0.963
same,normalized growth,"S. cerevisiae deletion strains, locus YNL071W, strain lat1, stronger effect = lower value",0.961
same,normalized growth,"S. cerevisiae deletion strains, locus YNL153C, strain GIM3, stronger effect = lower value",0.974
same,normalized growth,"S. cerevisiae deletion strains, locus YNL175C, strain NOP13, stronger effect = lower value",0.975
same,normalized growth,"S. cerevisiae deletion strains, locus YNL183C, strain NPR1, stronger effect = lower value",0.112 (active)
same,normalized growth,"S. cerevisiae deletion strains, locus YNL197C, strain WHI3, stronger effect = lower value",0.976
same,normalized growth,"S. cerevisiae deletion strains, locus YNL209W, strain ssb2, stronger effect = lower value",0.913 (active)
same,normalized growth,"S. cerevisiae deletion strains, locus YNL224C, strain SQS1, stronger effect = lower value",0.977
same,normalized growth,"S. cerevisiae deletion strains, locus YNL233W, strain BNI4, stronger effect = lower value",0.98
same,normalized growth,"S. cerevisiae deletion strains, locus YNL248C, strain rpa49, stronger effect = lower value",0.925
same,normalized growth,"S. cerevisiae deletion strains, locus YNL250W, strain rad50, stronger effect = lower value",0.195 (active)
same,normalized growth,"S. cerevisiae deletion strains, locus YNL271C, strain bni1, stronger effect = lower value",0.291 (active)
same,normalized growth,"S. cerevisiae deletion strains, locus YNL298W, strain CLA4, stronger effect = lower value",0.385 (active)
same,normalized growth,"S. cerevisiae deletion strains, locus YNL307C, strain MCK1, stronger effect = lower value",1.01
same,normalized growth,"S. cerevisiae deletion strains, locus YNL322C, strain KRE1 (second series), stronger effect = lower value",0.512 (active)
same,normalized growth,"S. cerevisiae deletion strains, locus YNL322C, strain KRE1, stronger effect = lower value",0.971
same,normalized growth,"S. cerevisiae deletion strains, locus YNR049C, strain mso1, stronger effect = lower value",0.921
same,normalized growth,"S. cerevisiae deletion strains, locus YNR052C, strain pop2, stronger effect = lower value",0.951
same,normalized growth,"S. cerevisiae deletion strains, locus YOL012C, strain htz1",1.38
same,normalized growth,"S. cerevisiae deletion strains, locus YOL147C, strain pex11, stronger effect = lower value",0.982
same,normalized growth,"S. cerevisiae deletion strains, locus YOR001W, strain rrp6, stronger effect = lower value",0.929
same,normalized growth,"S. cerevisiae deletion strains, locus YOR061W, strain CKA2, stronger effect = lower value",0.99
same,normalized growth,"S. cerevisiae deletion strains, locus YOR069W, strain VPS5, stronger effect = lower value",0.987
same,normalized growth,"S. cerevisiae deletion strains, locus YOR070C, strain gyp1, stronger effect = lower value",0.934
same,normalized growth,"S. cerevisiae deletion strains, locus YOR080W, strain dia2, stronger effect = lower value",0.902 (active)
same,normalized growth,"S. cerevisiae deletion strains, locus YOR083W, strain WHI5 (second series), stronger effect = lower value",0.984
same,normalized growth,"S. cerevisiae deletion strains, locus YOR083W, strain WHI5, stronger effect = lower value",0.908
same,normalized growth,"S. cerevisiae deletion strains, locus YOR106W, strain vam3, stronger effect = lower value",0.801 (active)
same,normalized growth,"S. cerevisiae deletion strains, locus YOR136W, strain idh2, stronger effect = lower value",0.995
same,normalized growth,"S. cerevisiae deletion strains, locus YOR144C, strain elg1, stronger effect = lower value",0.975
same,normalized growth,"S. cerevisiae deletion strains, locus YOR184W, strain ser1, stronger effect = lower value",0.968
same,normalized growth,"S. cerevisiae deletion strains, locus YOR231W, strain MKK1, stronger effect = lower value",0.193 (active)
same,normalized growth,"S. cerevisiae deletion strains, locus YOR265W, strain rbl2, stronger effect = lower value",0.911 (active)
same,normalized growth,"S. cerevisiae deletion strains, locus YOR270C, strain vph1, stronger effect = lower value",0.957
same,normalized growth,"S. cerevisiae deletion strains, locus YOR290C, strain snf2, stronger effect = lower value",0.845 (active)
same,normalized growth,"S. cerevisiae deletion strains, locus YOR316C, strain cot1, stronger effect = lower value",0.984
same,normalized growth,"S. cerevisiae deletion strains, locus YPL051W, strain arl3, stronger effect = lower value",0.984
same,normalized growth,"S. cerevisiae deletion strains, locus YPL078C, strain atp4, stronger effect = lower value",0.947
same,normalized growth,"S. cerevisiae deletion strains, locus YPL106C, strain sse1, stronger effect = lower value",0.947
same,normalized growth,"S. cerevisiae deletion strains, locus YPL240C, strain hsp82, stronger effect = lower value",0.957
same,normalized growth,"S. cerevisiae deletion strains, locus YPL256C, strain CLN2, stronger effect = lower value",0.227 (active)
same,normalized growth,"S. cerevisiae deletion strains, locus YPR119W, strain clb2, stronger effect = lower value",0.989
same,normalized growth,"S. cerevisiae deletion strains, locus YPR141C, strain kar3, stronger effect = lower value",0.345 (active)
same,normalized growth,"S. cerevisiae deletion strains, locus YPR163C, strain tif3, stronger effect = lower value",0.985
same,normalized growth,"S. cerevisiae deletion strains, locus YPR167C, strain met16, stronger effect = lower value",0.975
same,normalized growth,"S. cerevisiae deletion strains, strain wtn01, stronger effect = lower value",0.97
same,normalized growth,"S. cerevisiae strains, strain wild type, stronger effect = lower value",0.973
